Assay results: PubChem BioAssay AID743279 (National Center for Advancing Translational Sciences (NCATS), 2014)
The campaign covered roughly 360,000 compounds. About 17,000 (4.7%) were called active. Inconclusive results (about 5%) are left out. This is one part of a sample in which actives are shown more often than they occur. No stated cut-off is given here; in the data, active means activity change below about -50%; inconclusive means mostly about -30% to -49%; inactive means weaker than that.

Assay: qHTS for Inhibitors of Inflammasome Signaling: IL-1-beta AlphaLISA Primary Screen
Conditions: THP-1 LPS/ATP IL-1B secretion, 16 h; at 57.5 µM, hits give low values
Procedure, shortened: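 Secreted IL-1B measured by AlphaLISA bead assay after 16 h compound exposure of THP-1 cells; compounds (final up to 57.5 uM) added 1 h before LPS (250 ng/mL) and ATP (1.25 mM) stimulation; lower signal means less secretion.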
On the % scale 0 is the no-effect control and ±100 the full control effect.

Row | SMILES | activity change
1 | CCCCN1Cc2c(nc3cc(-c4ccccc4)[nH]n3c2=O)C1=O | 13% (inactive)
2 | COc1ccc2c(c1)CCCO[C@]21O[C@H](CCO)C[C@H](O)[C@H]1O | 24.3% (inactive)
3 | CCOC(=O)C1CCCN(C(=O)c2ccc(C)c(F)c2)CC1 (stereo not given) | 13% (inactive)
4 | CCOc1ccc(-c2ccc(SCC(=O)N3CCOCC3)nn2)cc1 | 71% (inactive)
5 | O=C(Nc1c(Br)cc2c(c1Br)Cc1ccccc1-2)C(F)(F)F | 17.9% (inactive)
6 | C=C(C)COc1ccc(-c2nc(N)ncc2-c2ccccc2OC)c(O)c1 | -26.4% (inactive)
7 | Cc1nnc(NC(=O)c2ccc3nccnc3c2)s1 | -17.3% (inactive)
8 | CC1=C(C(=O)OCc2ccccc2)C(c2ccc(C(F)(F)F)cc2)NC(=O)N1CCCCCC(=O)O (stereo not given) | 5.05% (inactive)
9 | CN(CC(=O)Nc1cccc(F)c1)C(=O)C1=COCCO1 | 2.81% (inactive)
10 | COCCCNC(=O)/C(C#N)=C/c1c(N2CCCCCC2)nc2ccccn2c1=O | -20.1% (inactive)
11 | CCc1cc(C(=O)c2ccc(OC)cc2)c(NC(=O)CN2CCN(C)CC2)s1 | -54.3% (active)
12 | Cc1ccc(SCC(=O)N2CCN(c3ccc(F)cc3)CC2)cc1 | -12.4% (inactive)
13 | Cc1ccc(C(C(=O)NCC2CCCO2)N(C(=O)c2snc(C(N)=O)c2N)c2ccc(C(C)C)cc2)o1 (stereo not given) | -54.6% (active)
14 | Cc1nc(-c2ccc(Cl)cc2)sc1C(=O)CBr | 0% (inactive)
15 | O=C(/C=C/c1ccc2c(c1)OCCO2)c1ccc(O)cc1 | -103% (active)
16 | CCOC(=O)N1CCN(C(=O)C[C@@H]2C[C@@]3(C(=O)OC)CCCCC=C3N(CCC3=CCCCC3)C2=O)CC1 | -20.9% (inactive)
17 | CCN1CCN(C(=O)CCN2C(=O)c3ccccc3C2=O)CC1 | 15.8% (inactive)
18 | COc1cccc(C(=O)Nc2ccc3nc4n(c(=O)c3c2)CCCCC4)c1 | 5.21% (inactive)
19 | CCc1ccc2c(c1)cc(CN(C(=S)Nc1ccccc1Cl)C1CC1)c1nnnn12 | 14.3% (inactive)
20 | COc1ccc(C(=O)CN2C(=O)NC3(CCc4ccccc43)C2=O)c(OC)c1 (stereo not given) | -22.2% (inactive)
21 | COCCn1cnc2c1c(=O)n(CC(=O)NN)c(=O)n2Cc1ccccc1 | 0.195% (inactive)
22 | COc1cc(C=NC2CCCCC2)ccc1O | 9.61% (inactive)
23 | COc1ccc(NS(=O)(=O)c2ccc(O)c(C(=O)OCC(=O)NC3CCCCC3)c2)cc1 | 40.3% (inactive)
24 | O=C(NC1CCN(Cc2ccccc2)CC1)c1ccc(Oc2cc(Cl)cc(Cl)c2)o1 | -70.1% (active)
25 | Cc1ccc(Cc2nnc(SCC(=O)Nc3ccccc3C)[nH]c2=O)cc1 | 19.7% (inactive)
26 | C=CCn1nc(C(=O)OCC)cc1-c1sc(NC(=O)c2ccccc2)nc1C | -29.6% (inactive)
27 | CCOC(=O)c1cc2c(n(-c3ccc(C)cc3)c1=O)CCCC2=O | -18.1% (inactive)
28 | C[C@H]1NS(=O)(=O)c2cc(Cl)ccc2O[C@@H]1c1ccccc1 | 51.9% (inactive)

Row | SMILES | activity change
29 | N#Cc1nc(COc2ccc(Cl)cc2)oc1N1CCCC1 | -69.8% (active)
30 | Cn1c(CCN2CCN(c3ccccn3)CC2)nc2cc(NS(=O)(=O)c3ccc(F)cc3)ccc21 | -12.9% (inactive)
31 | CC(C)CCn1cnc2c1c(=O)n(CC(=O)NC(N)=O)c(=O)n2Cc1ccccc1 | -1.43% (inactive)
32 | CCCC(=O)Nc1ncnc2c1ncn2[C@@H]1O[C@@H]2OP(=O)(O)OC[C@H]2[C@H]1OC(=O)CCC | 0% (inactive)
33 | O=C(Nc1cc(S(=O)(=O)N2CCCCC2)ccc1Cl)C1COc2ccccc2O1 (stereo not given) | -6.17% (inactive)
34 | NC1=CC(=O)C(=O)c2cccnc21 | -59.7% (active)
35 | COc1ccc(CCNc2cc(C)nc3c(-c4ccc(Cl)cc4)c(C)nn23)cc1OC | 15.4% (inactive)
36 | CNS(=O)(=O)c1ccc2c(c1)[nH]c(=S)n2C | -25% (inactive)
37 | CC(=O)N1CC(C)c2scc(C)[n+]2-c2ccccc21 (stereo not given) | -71.4% (active)
38 | Cc1cc(NC(=O)CCC(=O)N(CC(=O)NC2CCCC2)c2ccc(F)cc2)no1 | 8.19% (inactive)
39 | CN(C)CCCOc1ccc(-c2ccc3nccn3c2)cn1 | -5.3% (inactive)
40 | C=CCC1(C(=O)N(C)Cc2ccccc2)CCN(C(=O)OC(C)(C)C)CC1 | -21.2% (inactive)
41 | C[C@H](CO)N1C[C@H](C)[C@H](CN(C)C(=O)Nc2ccc3c(c2)OCO3)Oc2ncc(Br)cc2C1=O | -12.4% (inactive)
42 | CCn1cc(CN2CCC(n3nccc3NC(=O)CCCc3ccccc3)CC2)c(C)n1 | 40% (inactive)
43 | CSc1cccc(NC(=S)N(C(C)C)C(C)c2ccccn2)c1 (stereo not given) | -98.3% (active)
44 | CN(C)c1ccc(/C=C/C(=O)c2ccc(C(C)(C)C)cc2)cc1[N+](=O)[O-] | -95.8% (active)
45 | Cc1c(NC(=O)c2coc(=O)c(Br)c2)c(=O)n(-c2ccccc2)n1C | -72.5% (active)
46 | CCOC(=O)c1nnn(-c2nonc2-n2cccc2)c1CN1CCOCC1 | 9.61% (inactive)
47 | COc1ccc(CCN=C2SCC(=O)N2Cc2ccccc2)cc1OC | -10.8% (inactive)
48 | CCOC(=O)C1=C(O)/C(=C/c2cc(C)n(-c3ccccc3)c2C)N=C1C | -9.27% (inactive)
49 | Cn1c(=O)c2c(nc(SCC(=O)Nc3ccccc3N3CCCCC3)n2C)n(C)c1=O | -57.3% (active)
50 | COc1cccc(CNC(=O)[C@@H]2CCCN2C(=O)[C@@H]2CCCN2C(=O)c2ccccc2)c1 | 0% (inactive)
51 | CCCCN1CC(N2CCN(Cc3cccc(C)c3)CC2)CS1(=O)=O (stereo not given) | -1.82% (inactive)
52 | COc1cc(C(=S)N2CCOCC2)cc(OC)c1OC(=O)c1cc([N+](=O)[O-])cc([N+](=O)[O-])c1 | 22% (inactive)
53 | CCCCN(C(=O)c1cccc(N2C(=O)c3ccccc3C2=O)c1)c1c(N)n(CCCC)c(=O)[nH]c1=O | 13% (inactive)
54 | C[C@@H]1CN([C@H](C)CO)S(=O)(=O)c2ccc(C#CC3CCCCC3)cc2O[C@H]1CN(C)C(=O)Cc1ccncc1 | -1.14% (inactive)
55 | OC(c1ccc(F)cc1)c1ncc(-c2cccc(C(F)(F)F)c2)[nH]1 (stereo not given) | -20.2% (inactive)
